Screening results deposited in PubChem BioAssay by several laboratories.
MITF TRPM1 inh: inhibitors of MITF-driven TRPM1 promoter in melanoma cells. hit rate 0.83% among 330,000. AID 488899. inhibition, % at 12.5 µM. SK-MEL-5 TRPM1 promoter luciferase, 24 h;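 active means mean inhibition across replicates of 60% or more, whatever share of single replicates reaches that level; inconclusive means some that reach 60%, reason not given; inactive means mean inhibition across replicates below 60%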
TROY signal inh: blocks TROY-dependent signaling in reporter cells; Q293 LMP1-TROYcd NF-kB luciferase reporter, 4 h; inhibition, % at 10 µM; hit rate 0.98% among 360,000;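 active means compounds whose plate-normalised and pattern-corrected inhibition of the luciferase reporter signal at the single screening dose is 50% or more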
Shn3 inh set2: reduces Shn3 3'UTR luciferase signal in osteoblasts. hit rate 0.52% among 360,000. AID 588674. Clone20 osteoblast Shn3 3'UTR firefly luciferase, 24 h. inhibition, % at 12.5 µM;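 active means mean inhibition of at least 75% with every replicate also reaching 75%; inconclusive means mean inhibition at least 75% but some replicate below; inactive means mean inhibition below 75%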
TWEAK-Fn14 inh: inhibitors of TWEAK-Fn14 interaction signaling; TWEAK-stimulated Fn14 reporter cells, luciferase luminescence, 8 h; inhibition, % at 10 µM; hit rate 2% among 360,000; in the data active means inhibition above about 50%
Peg3 prom inh: inhibitors of Peg3 promoter | HeLa PEG-Prom luciferase reporter, luminescence, overnight | inhibition, % at 20 µM | hit rate 1.7% among 360,000;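 active means inhibition of at least 50% at 20 µM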
LMP1 NFkB inh: inhibitors of Epstein-Barr LMP1-induced NF-kappaB reporter; AID 504558; LMP1-induced NF-kappaB luciferase reporter cells, luminescence; inhibition, % at 12.5 µM; hit rate 0.69% among 350,000; in the data active means inhibition above about 41%; inconclusive means no clear call, values can overlap the other calls
Numbers stand for hits; i = inactive; ? = inconclusive; nt = no result shown. Only some compounds are listed: those with a hit (about 4.1% of all), similar ones and a draw of the others.

SMILES	MITF TRPM1 inh	TROY signal inh	Shn3 inh set2	TWEAK-Fn14 inh	Peg3 prom inh	LMP1 NFkB inh
O=S(=O)(c1ccc(Cl)cc1)N1CCSC1c1ccco1 (configuration not stated)	i	67	i	i	i	i
CCC1CCCCN1CCCNC(=O)c1cn(C)c2ccc(S(=O)(=O)N(C)C3CCCCC3)cc2c1=O (configuration not stated)	i	i	i	i	i	i
OC(CNCCc1ccc(C(F)(F)F)cc1)COc1ccc2ccccc2c1 (configuration not stated)	i	i	i	i	101	i
COC(=O)c1cccc(COC(=O)c2ccccc2NC(=O)c2ccco2)c1	i	i	i	i	i	51
CCC(=O)NC(c1ccccc1OC)c1ccc2cccnc2c1O (configuration not stated)	66	i	89	i	i	65
CNC(=O)CC1C(=O)N(c2ccc(Cl)cc2)C(=S)N1NC(=O)c1cccc(F)c1 (configuration not stated)	i	i	i	i	i	i
CCOC(=O)c1ccc(NC(=O)CSc2ccc(-c3ccncc3)nn2)cc1	i	i	i	i	i	i
CC(NC(=S)Nc1ccc(Cl)cc1Cl)C(c1cccs1)N1CCCC1 (configuration not stated)	i	i	i	i	i	i
CC(=O)Oc1ccc(N2C(=O)c3cccc4c([N+](=O)[O-])ccc(c34)C2=O)cc1	i	55	i	i	i	i
CC(=O)c1cccc(NC(=O)N2CCCC(C(=O)c3cc(F)ccc3F)C2)c1 (configuration not stated)	i	i	i	i	i	i
Cc1ccc(NC(=O)c2ccc3c(c2)OCCO3)nc1	i	i	i	62	i	50
O=C(Nc1ccc(Cl)cc1)Nc1cccc2nsnc12	i	i	i	56	i	i
COCCC(=O)N1CCCC(CNS(=O)(=O)c2ccc(OC)cc2)C1 (configuration not stated)	i	i	i	i	i	i
S=C(Nc1ccccc1Cl)NC1CCN(Cc2ccccc2)CC1	i	i	i	i	i	i
O=C(COc1ccccc1[N+](=O)[O-])Nc1ccc(N2CCN(C(=O)c3cccs3)CC2)cc1	i	76	i	72	104	i
O=C(NCc1nc(-c2ccc(C(F)(F)F)cc2)no1)Nc1ccc(OC(F)(F)F)cc1	i	i	i	i	74	i
CN1CCN(C2Cc3ccccc3Sc3ccc(Cl)cc32)CC1 (configuration not stated)	i	i	i	i	i	i
C[C@@H]1CN([C@H](C)CO)C(=O)CCCn2nncc2CO[C@H]1CN(C)C(=O)OCc1ccccc1	nt	i	i	i	i	i
Cc1cccn2cc(-c3ccc(NC(=O)Cc4ccccc4)cc3)nc12	nt	89	i	i	i	i
COc1cc2c(cc1OC)C(C1C(=O)CC(C)(C)CC1=O)N(C(=O)CCl)CC2 (configuration not stated)	i	i	i	i	i	i
O=C(c1c[nH]c(C(=O)C(Cl)(Cl)Cl)c1)c1ccc(F)cc1F	i	i	i	i	i	i
CCC(C)c1ccc(S(=O)(=O)N2CCN3CCCC3C2)cc1 (configuration not stated)	i	i	i	i	i	i
COc1ccc(C(=O)N/C(=C/c2ccc(Cl)cc2)C(=O)Nc2ccc(C(=O)O)cc2)cc1	i	i	i	100	i	i
Cc1ccc(S(=O)(=O)N2C[C@@H]3CCCC[C@@H]3[C@@H](C)[C@H]2c2cn(Cc3ccccc3)c3ncccc23)cc1	i	i	89	i	i	i
O=C(CSc1n[nH]c(=O)n1C1CC1)Nc1ccccc1	i	i	i	i	i	i
SMILES	MITF TRPM1 inh	TROY signal inh	Shn3 inh set2	TWEAK-Fn14 inh	Peg3 prom inh	LMP1 NFkB inh
COc1ccc(-c2cc(C(=O)N3CCN(c4ccccc4OC)CC3)no2)cc1	i	i	i	i	i	i
Cc1cccc2nc(CSc3nnc4ccccn34)cn12	i	i	i	50	i	i
COc1ccc2nc(NC(=S)NC(=O)c3ccco3)sc2c1	i	51	i	i	i	i
COc1ccc(C(=O)/C=C/C(=O)N(Cc2ccccc2)C(C(=O)NC2CCCCC2)c2ccncc2)c(O)c1 (configuration not stated)	i	i	i	i	i	i
O=C(CCc1ccc(Oc2cc([N+](=O)[O-])cc([N+](=O)[O-])c2)cc1)Nc1cccc(Cl)c1	i	i	i	59	i	i
FC(F)(F)c1cccc(NC(=S)N(CCCN2CCCC2)Cc2cccn2Cc2ccc(Cl)cc2)c1	i	i	i	i	106	i
COc1cccc(C(=O)Nc2cc(OC)ccc2NC(=O)c2ccco2)c1	i	i	i	56	i	i
Fc1ccc(F)c(C2=NNC(=Nc3ccccc3F)SC2)c1	i	i	i	i	i	i
O=[N+]([O-])c1ccc(N2CCN(C(=S)NCc3ccc(Cl)cc3)CC2)cc1	i	i	i	64.3	i	i
c1ccc(CNc2nc(NCc3ccccc3)c3ccccc3n2)cc1	i	78	i	i	104	i
COc1ccc(C(=O)Nc2ccc(N3CCN(C)CC3)cc2)cc1	i	i	i	i	i	i
Cc1ccc(-c2nnc(N3CCCCC3)c3ccccc23)cc1S(=O)(=O)N(C)C	i	i	i	i	i	i
COc1ccc(NC(=O)CNC(=O)Cn2cnc3sc(C)c(C)c3c2=O)cc1OC	i	i	i	i	i	i
COc1ccc(C(=O)NN(C)c2nc(-c3ccccc3)nnc2C(F)(F)F)cc1	i	i	i	i	i	i
COc1ccccc1-c1cccc([C@@H]2C[C@H]3[C@H](CON3C)CN2S(=O)(=O)c2ccccc2C)c1	i	i	i	i	i	i
O=C(NC1CCCCC1)C1c2ccccc2OCC(=O)N1Cc1cccnc1 (configuration not stated)	nt	i	nt	i	nt	nt
COc1cc2c(cc1OC)C(c1cc(Br)ccc1F)N(C(=O)CCl)CC2 (configuration not stated)	98	i	98	i	102	i
Cc1cc(C(=O)CSc2nc3ccccc3[nH]2)c(C)n1Cc1ccco1	i	81	i	92	i	i
N#CCCN(Cc1ccccc1)C(=S)Nc1ccc(F)cc1	i	i	nt	i	i	i
CCn1c(/C=C/N(C)c2ccccc2)[n+](CC)c2ccc(Cl)cc21	65.5	i	i	i	i	i
S=C(Nc1cc(Cl)cc(Cl)c1)NC1CCN(Cc2ccccc2)CC1	i	i	i	i	94	i
CC1CCCCC1NC(=O)CCCn1c(=S)[nH]c2ccsc2c1=O (configuration not stated)	i	i	i	i	i	i
Nc1c(S(=O)(=O)c2cccs2)c2nc3ccccc3nc2n1/N=C/c1cccc(O)c1	i	i	i	81	92	i
COc1ccc(/C=C/c2cccc[n+]2C)c(O)c1	i	i	i	i	i	i
CCC(C)N(CCNC(=O)c1ccc2c(c1)NC(=O)c1ccccc1S2)C1CCCCC1 (configuration not stated)	i	i	i	i	76	i
Cc1nc(N2CCN(c3ccccn3)CC2)c2c(C)c(C(=O)N3CCN(c4ccc(F)cc4)CC3)sc2n1	i	i	i	i	58.1	i
CCN(CC)CCNC(=O)c1nn(-c2ccc(Cl)cc2)c2c1CCc1cc(OC)ccc1-2	i	i	i	i	94	i
O=C(c1c[nH]c(C(=O)C(Cl)(Cl)Cl)c1)c1ccc(F)cc1Cl	i	i	i	i	54	i
COc1ccc(NC(=S)N(CCCN2CCC(C)CC2)Cc2cccs2)cc1Cl	i	i	i	i	i	i
